Assay results published in article PMC11006913.
Changes are numbered by the printed parent chain.

Columns and labels:
Experiment in all cases: PBM; 200 nM protein, PBS
Settings in all cases: dsDNA, one strand shown
[1] = target: T1, PAX4 (Homo sapiens, UniProt O43316 9-242, R200K)
T1 sequence: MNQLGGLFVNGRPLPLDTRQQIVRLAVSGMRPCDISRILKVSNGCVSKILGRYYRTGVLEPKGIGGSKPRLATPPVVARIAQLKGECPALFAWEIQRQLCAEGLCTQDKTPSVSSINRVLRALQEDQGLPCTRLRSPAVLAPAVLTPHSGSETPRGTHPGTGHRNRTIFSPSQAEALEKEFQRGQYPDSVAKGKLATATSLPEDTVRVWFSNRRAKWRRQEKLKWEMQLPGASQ

[2] = target: T2, PAX4 (Homo sapiens, UniProt O43316 9-242)
T2 sequence: T1 sequence with K192R

[3] = target: HOXA2 (Homo sapiens, UniProt O43364 129-215, R185T)
Chain of HOXA2 (Homo sapiens, UniProt O43364 129-215, R185T) (O43364 129-215 R185T): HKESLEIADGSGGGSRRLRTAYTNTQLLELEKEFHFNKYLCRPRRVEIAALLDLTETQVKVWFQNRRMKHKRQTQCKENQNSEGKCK

[4] = target: ALX3 (Homo sapiens, UniProt O95076 139-225, N203Q)
Chain of ALX3 (Homo sapiens, UniProt O95076 139-225, N203Q) (O95076 139-225 N203Q): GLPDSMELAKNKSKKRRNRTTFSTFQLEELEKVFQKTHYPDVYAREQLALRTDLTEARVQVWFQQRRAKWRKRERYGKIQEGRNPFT

[5] = target: T3, PAX4 (Homo sapiens, UniProt O43316 9-242, R200Q)
T3 sequence: T1 sequence with K192Q

[6] = target: HOXA2 (Homo sapiens, UniProt O43364 129-215, R185K)
Chain of HOXA2 (Homo sapiens, UniProt O43364 129-215, R185K) (O43364 129-215 R185K): as the sequence (O43364 129-215 R185T) above, with T57K counted along it

[7] = target: T4, PAX4 (Homo sapiens, UniProt O43316 9-242, F177V)
T4 sequence: T1 sequence with F169V, K192R

[8] = target: ALX3 (Homo sapiens, UniProt O95076 139-225)
Chain of ALX3 (Homo sapiens, UniProt O95076 139-225) (O95076 139-225): as the sequence (O95076 139-225 N203Q) above, with Q65N counted along it

[9] = target: T5, PAX4 (Homo sapiens, UniProt O43316 9-242, F177Y)
T5 sequence: T1 sequence with F169Y, K192R

[10] = target: ALX3 (Homo sapiens, UniProt O95076 139-225, L168Q)
Chain of ALX3 (Homo sapiens, UniProt O95076 139-225, L168Q) (O95076 139-225 L168Q): as the sequence (O95076 139-225 N203Q) above, with L30Q, Q65N counted along it

[11] = target: ALX3 (Homo sapiens, UniProt O95076 139-225, L168V)
Chain of ALX3 (Homo sapiens, UniProt O95076 139-225, L168V) (O95076 139-225 L168V): as the sequence (O95076 139-225 N203Q) above, with L30V, Q65N counted along it

[12] = target: T6, PAX4 (Homo sapiens, UniProt O43316 9-242, R227W)
T6 sequence: T1 sequence with K192R, R219W

[13] = target: HOXA2 (Homo sapiens, UniProt O43364 129-215, Y150S)
Chain of HOXA2 (Homo sapiens, UniProt O43364 129-215, Y150S) (O43364 129-215 Y150S): as the sequence (O43364 129-215 R185T) above, with Y22S, T57R counted along it

[14] = target: ALX3 (Homo sapiens, UniProt O95076 139-225, N203S)
Chain of ALX3 (Homo sapiens, UniProt O95076 139-225, N203S) (O95076 139-225 N203S): as the sequence (O95076 139-225 N203Q) above, with Q65S counted along it

[15] = target: HOXA2 (Homo sapiens, UniProt O43364 129-215)
Chain of HOXA2 (Homo sapiens, UniProt O43364 129-215) (O43364 129-215): as the sequence (O43364 129-215 R185T) above, with T57R counted along it

[16] = target: PITX2 (Homo sapiens, UniProt Q99697 72-157)

Row | Sequence | binding signal [1] | binding signal [2] | binding signal [3] | binding signal [4] | binding signal [5] | binding signal [6] | binding signal [7] | binding signal [8] | binding signal [9] | binding signal [10] | binding signal [11] | binding signal [12] | binding signal [13] | binding signal [14] | binding signal [15] | binding signal [16]
1 | GGGGGGGA | 9.06 upbm affinity estimate (log intensity, higher = more binding, comparable within an allelic series) | 9.13 upbm affinity estimate (log intensity, higher = more binding, comparable within an allelic series) | 6.89 upbm affinity estimate (log intensity, higher = more binding, comparable within an allelic series) | 7.53 upbm affinity estimate (log intensity, higher = more binding, comparable within an allelic series) | 9.12 upbm affinity estimate (log intensity, higher = more binding, comparable within an allelic series) | 9.81 upbm affinity estimate (log intensity, higher = more binding, comparable within an allelic series) | 9.01 upbm affinity estimate (log intensity, higher = more binding, comparable within an allelic series) | 7.53 upbm affinity estimate (log intensity, higher = more binding, comparable within an allelic series) | 9.15 upbm affinity estimate (log intensity, higher = more binding, comparable within an allelic series) | 7.42 upbm affinity estimate (log intensity, higher = more binding, comparable within an allelic series) | 7.45 upbm affinity estimate (log intensity, higher = more binding, comparable within an allelic series) | 9.15 upbm affinity estimate (log intensity, higher = more binding, comparable within an allelic series) | 10.2 upbm affinity estimate (log intensity, higher = more binding, comparable within an allelic series) | 7.55 upbm affinity estimate (log intensity, higher = more binding, comparable within an allelic series) | 7.05 upbm affinity estimate (log intensity, higher = more binding, comparable within an allelic series) | –
2 | CGGAGCCG | 9.19 upbm affinity estimate (log intensity, higher = more binding, comparable within an allelic series) | 9.38 upbm affinity estimate (log intensity, higher = more binding, comparable within an allelic series) | 7.43 upbm affinity estimate (log intensity, higher = more binding, comparable within an allelic series) | – | 9.24 upbm affinity estimate (log intensity, higher = more binding, comparable within an allelic series) | 10.1 upbm affinity estimate (log intensity, higher = more binding, comparable within an allelic series) | 9.03 upbm affinity estimate (log intensity, higher = more binding, comparable within an allelic series) | – | 9.04 upbm affinity estimate (log intensity, higher = more binding, comparable within an allelic series) | – | – | 9.09 upbm affinity estimate (log intensity, higher = more binding, comparable within an allelic series) | 10.4 upbm affinity estimate (log intensity, higher = more binding, comparable within an allelic series) | – | 7.23 upbm affinity estimate (log intensity, higher = more binding, comparable within an allelic series) | –
3 | CGGAGGGC | 9.09 upbm affinity estimate (log intensity, higher = more binding, comparable within an allelic series) | 9.28 upbm affinity estimate (log intensity, higher = more binding, comparable within an allelic series) | 7.21 upbm affinity estimate (log intensity, higher = more binding, comparable within an allelic series) | – | 9.19 upbm affinity estimate (log intensity, higher = more binding, comparable within an allelic series) | 10.3 upbm affinity estimate (log intensity, higher = more binding, comparable within an allelic series) | 9.08 upbm affinity estimate (log intensity, higher = more binding, comparable within an allelic series) | – | 9 upbm affinity estimate (log intensity, higher = more binding, comparable within an allelic series) | – | – | 9.1 upbm affinity estimate (log intensity, higher = more binding, comparable within an allelic series) | 10.3 upbm affinity estimate (log intensity, higher = more binding, comparable within an allelic series) | – | 7.24 upbm affinity estimate (log intensity, higher = more binding, comparable within an allelic series) | 7.96 upbm affinity estimate (log intensity, higher = more binding, comparable within an allelic series)
4 | CATTTAAC | 10.7 upbm affinity estimate (log intensity, higher = more binding, comparable within an allelic series) | 10.9 upbm affinity estimate (log intensity, higher = more binding, comparable within an allelic series) | – | – | 10.8 upbm affinity estimate (log intensity, higher = more binding, comparable within an allelic series) | – | 10.2 upbm affinity estimate (log intensity, higher = more binding, comparable within an allelic series) | – | – | – | – | – | – | – | – | –
5 | CGGGGCGC | 9.09 upbm affinity estimate (log intensity, higher = more binding, comparable within an allelic series) | 9 upbm affinity estimate (log intensity, higher = more binding, comparable within an allelic series) | 7.19 upbm affinity estimate (log intensity, higher = more binding, comparable within an allelic series) | – | 8.96 upbm affinity estimate (log intensity, higher = more binding, comparable within an allelic series) | 9.85 upbm affinity estimate (log intensity, higher = more binding, comparable within an allelic series) | 8.91 upbm affinity estimate (log intensity, higher = more binding, comparable within an allelic series) | – | 9.04 upbm affinity estimate (log intensity, higher = more binding, comparable within an allelic series) | – | – | 9.06 upbm affinity estimate (log intensity, higher = more binding, comparable within an allelic series) | 10.3 upbm affinity estimate (log intensity, higher = more binding, comparable within an allelic series) | – | 7.21 upbm affinity estimate (log intensity, higher = more binding, comparable within an allelic series) | –
